Reference: PubChem BioAssay
Records with an inconclusive call do not appear. Calls of active or inactive are those of the source. Cut-off read from the data, not from the text of the source, unless noted: active = response above about 15%; inactive = the rest.

What was measured:
[1] = yeast TOR pathway RPL19A-GFP modulators, primary screen, cell-based, S. cerevisiae, multiplex flow cytometry (AID 1862; in the data active = percent of DMSO control GFP below about 86%;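 note: lower values mimic rapamycin by blocking the RPL19A rise seen in DMSO cells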); conditions: S. cerevisiae RPL19A-GFP strain, flow cytometry fluorescence, 3 h; at 10 µM; stronger effect = lower value
[2] = modulators of MEP2-GFP levels in yeast, primary screen, S. cerevisiae, multiplex flow cytometry (AID 1867;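 active = GFP response, as percent of the DMSO control, above the screen-wide mean plus 3 SD, about 139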;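 note: median GFP channel fluorescence of barcode-gated MEP2-GFP cells measured by flow cytometry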); conditions: S. cerevisiae MEP2-GFP strain, 3 h, at 10 µM, stronger effect = higher value, 100% means same as DMSO wells
[3] = modulators of CIT2-GFP expression in yeast, primary screen, S. cerevisiae, GFP fusion, multiplex flow cytometry (AID 1870;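 active = percent response above a set limit, the screen-wide mean plus 3 SD, cut at about 130% in these data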;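 note: barcoded CIT2-GFP strain pooled with four other GFP strains with rapamycin as positive control; median GFP fluorescence per well over plate mean of DMSO wells so 100% = DMSO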); conditions: 3 h, at 10 µM, stronger effect = higher value
[4] = modulators of LAP4-GFP expression in yeast, primary screen, S. cerevisiae, multiplex flow cytometry (AID 1873;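 active = GFP signal, as percent of the solvent control, above the screen mean plus 3 SD, about 149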); conditions: 3 h, at 10 µM, stronger effect = higher value
[5] = modulators of AGP1-GFP expression in yeast TOR pathway, primary screen, cell-based, multiplex flow cytometry, S. cerevisiae (AID 1887;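 active = GFP signal above the screen-wide mean plus 3 SD, that is over about 124.5% of the solvent control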;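 note: AGP1-GFP fusion strain of S. cerevisiae within a five-strain barcoded multiplex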); conditions: 3 h, at 10 µM, stronger effect = higher value
[6] = inhibitors of CD8+ T cell-vesicle binding, pilot screen, LFA-1/ICAM-1 modulator project, MLPCN validation set, flow cytometry (AID 2523;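 active = response below a set limit, under 55% cells CD8-positive and vesicle-bound, and CD8 cells' 90th-percentile brightness under 279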;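 for vesicle binding response: mean PE anti-B7-1 fluorescence of CD8+ cells relative to row control; 100% = QL9-loaded vesicles with DMSO vehicle in the same plate row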); conditions: 2C mouse CD8+ T cells, at 7 µM, stronger effect = lower value; double positive events: measured here: CD8+/vesicle+ event percentage
[7] = target: Integrin beta-1 (Homo sapiens) + Integrin alpha-4 (Homo sapiens) (UniProt P13612+P05556); experiment: inhibition of HUTS-21 binding to VLA-4, pilot screen, VLA-4 allosteric modulator project, U937 cells, HUTS-21 mAb, flow cytometry, validation set (AID 2674;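 active = inhibition above 50%, about 3 SD of the validation set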;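 note: antibody binding induced by the VLA-4 ligand LDV present at three times its Kd; 0% = LDV ligand with antibody and no compound and 100% = antibody without LDV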); conditions: HUTS-21 LIBS mAb binding, at 6.7 µM, stronger effect = higher value, binding induced by LDV ligand
[8] = superoxide lowering in aged yeast cells, pilot screen, validation compound set (AID 2706;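 active = superoxide response below 65% of plate, a cut near 3 SD across the whole screen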;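 note: yeast exposed to compound for one week at 30 degrees C before staining; 100% = mean of all compound wells on the same plate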); conditions: S. cerevisiae aging, superoxide DHE fluorescence; at 10 µM; stronger effect = lower value
[9] = target: Beta-adrenergic receptor kinase 1 (Homo sapiens) (UniProt P25098); experiment: GRK2 binders displacing RNA aptamer, biochemical, validation, human GRK2, bead flow cytometry (AID 488806;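 active = aptamer binding inhibition above 30%, about 3 SD of noise from non-fluorescent compounds; inactive = inhibition at or below 30%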); conditions: bead-bound GRK2, FAM-aptamer displacement, at 10 µM, stronger effect = higher value
[10] = target: Beta-2 adrenergic receptor (Homo sapiens) (UniProt P07550); experiment: beta2AR agonists driving receptor internalization, pilot screen, cell-based, FAP fluorogen, flow cytometry, validation set (AID 504459;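 active = percent response above 42, roughly 3 SD of non-fluorescent test compounds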;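 note: agonist-driven loss of surface beta2AR via internalization measured by FAP dye flow cytometry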); conditions: Am2.2-beta2AR cells, FAP surface receptor flow cytometry; at 10 µM; stronger effect = higher value
[11] = target: AP-2 complex subunit beta (Homo sapiens) (UniProt P63010); experiment: inhibitors of arrestin peptide binding to AP2, pilot screen, biochemical, validation set, GST-AP2 beads, flow cytometry (AID 504541;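 active = inhibition above 54%, about 3 SD of non-fluorescent compounds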;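 note: AP2 carries R879A mutation and is captured from E. coli lysate; bead-bound FITC arrestin peptide fluorescence measuring arrestin peptide binding to AP2; 0% = DMSO wells and 100% = excess unlabeled arrestin peptide control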); conditions: FITC arrestin peptide, at 10 µM, stronger effect = higher value, AP2 beta2 appendage fragment, R879A mutant
[12] = yeast V-ATPase proton transport modulators, S. cerevisiae, pHLuorin, HTS validation (AID 504600);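 note: plate controls were DMSO for no effect and reference compound for full effect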; conditions: S. cerevisiae pHLuorin cytosolic pH, at 10 µM, stronger effect = higher value
[13] = test system: anti-desmoglein-3 scFv antibody binding to human DSG3; experiment: inhibitors of anti-DSG3 scFv binding to DSG3, pilot screen, biochemical, validation compound set, bead-based, flow cytometry (AID 588368;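 active = binding below the plate cutoff, the plate median minus 3 SD, with a reading above zero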;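 note: signal is the median channel fluorescence of bead-bound GFP antibody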); conditions: Protein G beads, DSG3-Fc, scFv-GFP binding, at 10 µM, stronger effect = lower value
[14] = inhibitors of fungal efflux pumps CDR1, CDR2, MDR1, pilot screen, validation compound set, multiplex, phenotypic (AID 588506;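 active = efflux inhibition above 0.42, the validation set average plus 4 SD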;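 note: Nile Red retained in cells so higher fluorescence means more efflux inhibition; 0 = negative control wells and 1 = enniatin B 25 µM full block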); conditions: S. cerevisiae pump-expressing triplex, Nile Red efflux flow cytometry; at 10 µM; stronger effect = higher value; the pumps come from Candida albicans
[15] = target: ATP-binding cassette sub-family B member 6 (Homo sapiens) (UniProt Q9NP58); experiment: ABCB6 transporter inhibitors, pilot screen, K562-ABCB6 cells, flow cytometry, validation set (AID 588550;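 active = inhibition above the screen-wide mean plus 3 SD, about 51%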;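 note: 0% = DMSO wells and 100% = benzethonium chloride 70 µM positive control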); conditions: K562-ABCB6 porphyrin accumulation, 1 h, at 10 µM, stronger effect = higher value
[16] = promoters of myeloid differentiation in arrested cells, primary screen, cell-based, GFP/MAC1 double positive, flow cytometry, validation set (AID 588685;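 active = differentiation response of at least 50%, scaled between solvent and reference control, from cells with both markers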;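 note: compound exposure lasts four days before antibody staining and flow analysis; 0% = DMSO wells and 100% = 5 µM fulvestrant positive control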); conditions: ER-HoxA9 marrow cells, stronger effect = higher value, normalized: vehicle 0, fulvestrant 100

Integrin beta-1 (Homo sapiens) + Integrin alpha-4 (Homo sapiens), sequence (P05556 whole entry, looked up): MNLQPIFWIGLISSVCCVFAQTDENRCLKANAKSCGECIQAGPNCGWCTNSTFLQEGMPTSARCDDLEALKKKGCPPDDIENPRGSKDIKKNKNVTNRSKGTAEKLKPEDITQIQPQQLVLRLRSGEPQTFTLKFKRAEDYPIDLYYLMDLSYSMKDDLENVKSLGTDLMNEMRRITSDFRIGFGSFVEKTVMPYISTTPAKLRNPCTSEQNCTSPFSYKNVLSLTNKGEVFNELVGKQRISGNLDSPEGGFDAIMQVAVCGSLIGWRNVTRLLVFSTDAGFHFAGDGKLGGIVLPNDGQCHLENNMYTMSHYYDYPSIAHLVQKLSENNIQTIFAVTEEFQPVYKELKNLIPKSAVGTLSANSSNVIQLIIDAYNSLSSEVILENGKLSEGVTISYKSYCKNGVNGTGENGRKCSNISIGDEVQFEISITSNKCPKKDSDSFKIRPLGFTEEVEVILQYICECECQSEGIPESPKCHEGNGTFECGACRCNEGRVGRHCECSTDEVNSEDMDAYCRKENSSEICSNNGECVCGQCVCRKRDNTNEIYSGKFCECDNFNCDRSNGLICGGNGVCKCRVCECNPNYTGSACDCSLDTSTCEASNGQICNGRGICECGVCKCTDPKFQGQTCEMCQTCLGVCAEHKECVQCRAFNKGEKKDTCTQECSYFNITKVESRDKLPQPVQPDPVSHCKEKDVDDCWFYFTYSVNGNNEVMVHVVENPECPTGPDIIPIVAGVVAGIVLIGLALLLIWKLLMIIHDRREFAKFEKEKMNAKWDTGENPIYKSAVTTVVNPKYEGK
Integrin beta-1 (Homo sapiens) + Integrin alpha-4 (Homo sapiens), sequence (P13612 whole entry, looked up): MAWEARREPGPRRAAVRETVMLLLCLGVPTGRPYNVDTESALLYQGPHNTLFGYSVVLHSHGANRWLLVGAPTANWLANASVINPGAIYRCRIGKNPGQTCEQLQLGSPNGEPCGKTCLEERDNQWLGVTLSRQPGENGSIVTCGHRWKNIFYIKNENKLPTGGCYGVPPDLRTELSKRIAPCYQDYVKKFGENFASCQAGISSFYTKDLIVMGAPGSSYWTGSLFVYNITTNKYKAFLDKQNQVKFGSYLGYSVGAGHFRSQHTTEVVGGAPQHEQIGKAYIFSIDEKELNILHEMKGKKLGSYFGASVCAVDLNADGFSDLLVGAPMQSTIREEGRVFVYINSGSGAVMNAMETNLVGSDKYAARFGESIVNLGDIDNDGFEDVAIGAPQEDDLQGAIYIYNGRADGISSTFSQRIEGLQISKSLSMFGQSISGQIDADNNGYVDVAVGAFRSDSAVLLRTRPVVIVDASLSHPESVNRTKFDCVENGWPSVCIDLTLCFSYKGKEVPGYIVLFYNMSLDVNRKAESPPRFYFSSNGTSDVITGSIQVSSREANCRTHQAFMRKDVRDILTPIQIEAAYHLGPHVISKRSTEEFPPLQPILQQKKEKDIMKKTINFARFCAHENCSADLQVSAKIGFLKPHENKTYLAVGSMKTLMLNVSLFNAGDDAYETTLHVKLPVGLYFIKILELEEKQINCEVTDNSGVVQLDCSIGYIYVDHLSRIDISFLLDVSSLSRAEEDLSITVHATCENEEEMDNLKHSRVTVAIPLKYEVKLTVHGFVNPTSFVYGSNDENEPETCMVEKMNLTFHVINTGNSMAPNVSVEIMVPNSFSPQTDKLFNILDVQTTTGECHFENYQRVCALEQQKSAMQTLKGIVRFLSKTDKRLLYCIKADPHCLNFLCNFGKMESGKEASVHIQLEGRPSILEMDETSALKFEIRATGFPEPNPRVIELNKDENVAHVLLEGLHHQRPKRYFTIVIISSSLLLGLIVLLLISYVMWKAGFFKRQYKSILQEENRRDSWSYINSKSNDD
ATP-binding cassette sub-family B member 6 (Homo sapiens), sequence (Q9NP58 whole entry, looked up): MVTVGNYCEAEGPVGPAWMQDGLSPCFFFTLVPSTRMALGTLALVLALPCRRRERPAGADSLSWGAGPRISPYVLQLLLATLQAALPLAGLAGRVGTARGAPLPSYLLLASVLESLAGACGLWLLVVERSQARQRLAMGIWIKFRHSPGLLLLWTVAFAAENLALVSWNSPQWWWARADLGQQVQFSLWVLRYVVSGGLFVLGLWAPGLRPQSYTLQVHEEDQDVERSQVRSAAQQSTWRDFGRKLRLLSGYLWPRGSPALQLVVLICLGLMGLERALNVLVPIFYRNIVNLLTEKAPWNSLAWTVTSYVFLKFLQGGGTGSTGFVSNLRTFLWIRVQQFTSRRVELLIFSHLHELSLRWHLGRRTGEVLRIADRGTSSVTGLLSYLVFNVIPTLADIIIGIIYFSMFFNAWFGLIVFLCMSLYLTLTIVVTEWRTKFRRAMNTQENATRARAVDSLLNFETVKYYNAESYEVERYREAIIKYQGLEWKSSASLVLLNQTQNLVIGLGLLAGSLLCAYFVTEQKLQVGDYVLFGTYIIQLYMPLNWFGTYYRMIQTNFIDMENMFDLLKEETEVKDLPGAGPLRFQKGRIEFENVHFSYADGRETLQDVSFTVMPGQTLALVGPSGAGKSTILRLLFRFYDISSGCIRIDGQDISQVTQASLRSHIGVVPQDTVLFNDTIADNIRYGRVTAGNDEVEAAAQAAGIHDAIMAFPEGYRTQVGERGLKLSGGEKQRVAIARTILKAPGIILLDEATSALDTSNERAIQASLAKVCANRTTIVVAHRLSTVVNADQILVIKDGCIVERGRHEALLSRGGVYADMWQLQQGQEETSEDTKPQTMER
Beta-adrenergic receptor kinase 1 (Homo sapiens), sequence (P25098 whole entry, looked up): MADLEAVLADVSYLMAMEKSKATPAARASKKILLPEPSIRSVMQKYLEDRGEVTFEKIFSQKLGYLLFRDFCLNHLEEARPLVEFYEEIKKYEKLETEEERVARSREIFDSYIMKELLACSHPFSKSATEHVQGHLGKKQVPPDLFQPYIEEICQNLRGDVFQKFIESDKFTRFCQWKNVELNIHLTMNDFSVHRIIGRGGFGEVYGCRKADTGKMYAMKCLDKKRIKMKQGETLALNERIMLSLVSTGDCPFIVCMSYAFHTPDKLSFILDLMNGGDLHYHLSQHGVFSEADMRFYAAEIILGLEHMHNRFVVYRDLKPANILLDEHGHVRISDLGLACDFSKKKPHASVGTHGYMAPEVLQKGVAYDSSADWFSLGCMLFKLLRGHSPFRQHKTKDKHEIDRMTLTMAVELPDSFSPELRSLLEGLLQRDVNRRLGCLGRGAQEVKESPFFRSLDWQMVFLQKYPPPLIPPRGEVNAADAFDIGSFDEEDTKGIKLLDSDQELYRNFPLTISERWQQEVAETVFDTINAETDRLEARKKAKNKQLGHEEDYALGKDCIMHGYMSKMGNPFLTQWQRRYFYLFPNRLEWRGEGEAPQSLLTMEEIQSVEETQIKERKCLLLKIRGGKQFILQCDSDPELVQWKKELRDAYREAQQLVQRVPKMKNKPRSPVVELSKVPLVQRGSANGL
Beta-2 adrenergic receptor (Homo sapiens), sequence (P07550 whole entry, looked up): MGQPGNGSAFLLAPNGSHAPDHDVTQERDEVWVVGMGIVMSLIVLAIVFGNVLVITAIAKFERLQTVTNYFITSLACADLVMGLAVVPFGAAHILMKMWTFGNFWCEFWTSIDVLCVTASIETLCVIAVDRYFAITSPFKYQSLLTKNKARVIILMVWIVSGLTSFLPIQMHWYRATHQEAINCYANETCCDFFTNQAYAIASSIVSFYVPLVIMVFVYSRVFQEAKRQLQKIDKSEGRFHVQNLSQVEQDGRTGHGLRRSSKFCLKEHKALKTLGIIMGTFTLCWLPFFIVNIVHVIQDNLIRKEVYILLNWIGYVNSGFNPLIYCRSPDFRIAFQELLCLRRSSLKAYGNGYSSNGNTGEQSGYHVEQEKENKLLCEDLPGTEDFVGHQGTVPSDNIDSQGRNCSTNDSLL
AP-2 complex subunit beta (Homo sapiens), sequence (P63010 whole entry, looked up, the tested form may be a part, one chain of several): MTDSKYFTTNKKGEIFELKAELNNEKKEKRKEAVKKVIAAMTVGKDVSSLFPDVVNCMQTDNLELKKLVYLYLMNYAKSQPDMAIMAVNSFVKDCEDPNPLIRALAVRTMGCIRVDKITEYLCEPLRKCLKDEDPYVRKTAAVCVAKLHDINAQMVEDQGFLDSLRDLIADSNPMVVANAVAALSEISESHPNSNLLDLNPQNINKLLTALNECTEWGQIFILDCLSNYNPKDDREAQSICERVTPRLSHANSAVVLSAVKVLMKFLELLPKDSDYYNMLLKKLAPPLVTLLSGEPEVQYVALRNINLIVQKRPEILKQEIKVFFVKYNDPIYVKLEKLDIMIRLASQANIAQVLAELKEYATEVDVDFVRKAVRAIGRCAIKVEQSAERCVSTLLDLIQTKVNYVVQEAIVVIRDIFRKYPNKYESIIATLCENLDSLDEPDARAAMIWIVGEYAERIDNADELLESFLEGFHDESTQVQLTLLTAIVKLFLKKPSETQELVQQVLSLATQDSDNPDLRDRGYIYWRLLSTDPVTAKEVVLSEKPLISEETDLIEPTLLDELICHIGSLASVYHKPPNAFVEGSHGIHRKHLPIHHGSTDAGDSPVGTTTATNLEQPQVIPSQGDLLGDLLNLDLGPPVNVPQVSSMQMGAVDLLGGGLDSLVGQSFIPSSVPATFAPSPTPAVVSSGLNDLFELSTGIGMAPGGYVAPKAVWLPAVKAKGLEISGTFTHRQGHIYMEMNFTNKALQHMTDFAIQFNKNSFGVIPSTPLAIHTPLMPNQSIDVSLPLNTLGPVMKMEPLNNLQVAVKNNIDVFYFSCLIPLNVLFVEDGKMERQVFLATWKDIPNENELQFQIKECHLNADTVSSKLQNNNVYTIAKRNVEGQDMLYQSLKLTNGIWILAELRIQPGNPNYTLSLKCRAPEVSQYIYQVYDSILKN

Row | SMILES | percent of DMSO control GFP [1] | GFP response vs DMSO [2] | percent response of DMSO control [3] | GFP response vs DMSO [4] | GFP response, % of DMSO [5] | double positive events [6] [%] | vesicle binding response [6] | inhibition [7] | superoxide response (% of plate) [8] | aptamer binding inhibition [9] | response [10] | inhibition [11] | response [12] | binding (% of control) [13] | efflux inhibition (fraction of control) [14] | inhibition [15] | differentiation response [16]
1 | Cc1ccc2nc(C)c3c(c2c1)OC(C(C)(Cl)Br)C3 (stereo not drawn) | 102% (inactive) | 102% (inactive) | 111% (inactive) | 105% (inactive) | 105% (inactive) | 73 | 278% (inactive) | 6.4% (inactive) | 94.8% (inactive) | 5% (inactive) | 23.5% (inactive) | -1.65% (inactive) | 6.53% (inactive) | 98.4% (inactive) | 0.08 (inactive) | 1% (inactive) | 15.2% (inactive)
2 | Nc1ccc(-c2nc3ncccc3o2)c(Cl)c1 | 97.8% (inactive) | 103% (inactive) | 97.7% (inactive) | 112% (inactive) | 98.6% (inactive) | 56.7 | 243% (inactive) | -15.4% (inactive) | 118% (inactive) | 0% (inactive) | 0.9% (inactive) | -5.26% (inactive) | 61.4% (active) | 103% (inactive) | 0.15 (inactive) | 6% (inactive) | 4% (inactive)
3 | CCOC(=O)c1ccc(N2C(=O)C(CC(=O)NC)N(CCc3ccc(OC)c(OC)c3)C2=S)cc1 (stereo not drawn) | 103% (inactive) | 99.9% (inactive) | 101% (inactive) | 104% (inactive) | 98.8% (inactive) | 59.4 | 248% (inactive) | 6.85% (inactive) | 113% (inactive) | 5% (inactive) | 5.49% (inactive) | -11.1% (inactive) | 0.17% (inactive) | 103% (inactive) | 0.26 (inactive) | 4% (inactive) | -1.12% (inactive)
4 | CCOc1ccc2nc(N/C(N)=N/S(C)(=O)=O)nc(C)c2c1 | 90.6% (inactive) | 132% (inactive) | 107% (inactive) | 84.7% (inactive) | 93.8% (inactive) | 67.9 | 174% (inactive) | -3.24% (inactive) | 98.7% (inactive) | 3% (inactive) | -5.51% (inactive) | 35.3% (inactive) | -5.13% (inactive) | 95% (inactive) | 0.05 (inactive) | 0% (inactive) | 3.28% (inactive)
5 | CCc1ccc2oc(=O)cc(CN3CCC(C)CC3)c2c1 | 95% (inactive) | 104% (inactive) | 95.8% (inactive) | 123% (inactive) | 95.8% (inactive) | 53.7 | 178% (inactive) | -18.2% (inactive) | 98.9% (inactive) | 0% (inactive) | 13.8% (inactive) | -0.51% (inactive) | 85.2% (active) | 103% (inactive) | -0.06 (inactive) | -5% (inactive) | -12% (inactive)
6 | CN=C(NC#N)NCCSCc1nc[nH]c1C | 102% (inactive) | 101% (inactive) | 109% (inactive) | 94.8% (inactive) | 102% (inactive) | 62.1 | 195% (inactive) | -14.5% (inactive) | 104% (inactive) | -1% (inactive) | 3.13% (inactive) | 5.55% (inactive) | 0.96% (inactive) | 103% (inactive) | -0.44 (inactive) | 9% (inactive) | -10.4% (inactive)
7 | Cn1c(=O)c2nc3ccccc3nc2n(C)c1=O | 94.6% (inactive) | 103% (inactive) | 93.9% (inactive) | 112% (inactive) | 94.3% (inactive) | 61.5 | 198% (inactive) | 2.3% (inactive) | 99.2% (inactive) | 0% (inactive) | -7.58% (inactive) | -11.6% (inactive) | 2.81% (inactive) | 101% (inactive) | -0.1 (inactive) | 2% (inactive) | -12% (inactive)
8 | CCc1ccc(/C=C2\Oc3cc(OC(=O)N4CCOCC4)ccc3C2=O)cc1 | 98.7% (inactive) | 99.6% (inactive) | 83.4% (inactive) | 125% (inactive) | 79.8% (inactive) | 64.9 | 164% (inactive) | 11.7% (inactive) | 173% (inactive) | 4% (inactive) | -17.4% (inactive) | -5.57% (inactive) | 1.83% (inactive) | 99.3% (inactive) | 0.29 (inactive) | 0% (inactive) | 6.83% (inactive)
9 | CC1=C(/C=C/C(C)=C/C=C/C(C)=C/C(=O)O)C(C)(C)CCC1 | 106% (inactive) | 106% (inactive) | 103% (inactive) | 125% (inactive) | 121% (inactive) | 62.6 | 194% (inactive) | -2.82% (inactive) | 93.6% (inactive) | 1% (inactive) | -11.2% (inactive) | -5.9% (inactive) | -0.05% (inactive) | 101% (inactive) | 0.04 (inactive) | -2% (inactive) | -6.96% (inactive)
